Screening results from PubChem.
Glyco luc inh: blocks N-linked glycosylation in D54 reporter cells; reporter increase, % at 12.5 µM; D54 ERlucT glycosylation luciferase reporter, 24 h; percent of 100 nM tunicamycin response; AID 588692; 360,000 tested, 0.23% active;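 active means mean luciferase reporter signal, scaled so untreated is 0 and the glycosylation-blocking control 100, at or above a set limit in every replicate; inconclusive means mean reaches the limit but not every replicate does; inactive means mean below the limit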;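 further: luciferase carries N-glycosylation sites so blocking glycosylation raises the light; 0% = median of neutral control wells and 100% = median of 100 nM tunicamycin wells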
esBAF inh: inhibitors of esBAF chromatin remodeling in mouse ES cells. Bmi1-luciferase knock-in reporter, 24 h; 100% = twice the neutral-well signal. reporter increase, % at 12.5 µM. 350,000 tested, 2% active. AID 602393; in the data active means activation above about 40%; inconclusive means no clear call, values can overlap the other calls;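 further: 0% = median of the plate's neutral control wells and 100% = double that signal; a rise in the Bmi1 reporter signal indicates esBAF inhibition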
Wnt act: activates Wnt/beta-catenin signaling in a reporter cell assay; activator, plate reader; activation, % at 9.35 µM; 300,000 tested, 1.2% active; in the data active means activation above about 30%, passing the limit was not always enough; inconclusive means no clear call, values can overlap the other calls;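 further: 0% = neutral control wells and 100% = positive control wells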
PvdQ inh: blocks Pseudomonas aeruginosa PvdQ acylase activity | 340,000 tested, 0.063% active | purified PvdQ acylase, fluorescence plate reader | inhibition, % at 10 µM; in the data active means inhibition above about 30%, passing the limit was not always enough; inconclusive means no clear call, values can overlap the other calls;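 further: 0% = vehicle neutral wells and 100% = reference inhibitor wells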
Vif imaging: HIV Vif inhibition; HEK293T cells, Vif self-association by quenched fluorescence, imaging, 24 h; inhibition, % at 7.49 µM; 340,000 tested, 0.35% active; in the data active means inhibition above about 50%, passing the limit was not always enough; inconclusive means no clear call, values can overlap the other calls; inactive means below about 31%
MITF TRPM1 HTS: activators of MITF-driven TRPM1 promoter activity in SK-MEL-5 cells. SK-MEL-5 TRPM1-promoter luciferase, 24 h; % of positive control, neutral wells = 0. activation, % at 12.5 µM. 300,000 tested, 0.75% active. AID 588334;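 active means mean activation of at least 80% with every replicate also reaching 80%; inconclusive means mean reaches 80% but some replicate falls short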;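 further: 0% = neutral control wells and 100% = parthenolide positive control wells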
Starred values were filed as active, the others as inactive; ? = inconclusive; · = no result given. Shown are actives, neighbours in structure and some others; about 2.9% of the full set was active somewhere.

SMILES | Glyco luc inh | esBAF inh | Wnt act | PvdQ inh | Vif imaging | MITF TRPM1 HTS
O=C(O)c1ccc(N/N=C/c2cccc(C(F)(F)F)c2)cc1 | 1.6 | 92.1* | 25.5 | 12.3 | 7.6 | 110.4*
Cc1cccc2nc(COc3ccc4ccccc4c3Br)cn12 | -6.9 | · | 0.1 | 5.8 | -3.1 | 99.9*
CCN(CC)S(=O)(=O)c1cccc(C(=O)N/N=C/c2ccc([N+](=O)[O-])o2)c1 | 51.5* | · | -1.3 | -2.2 | -2.9 | -83.9
CCOC(=O)/C=C1/N(C)c2ccccc2C1(C)C | 1.4 | -0.4 | 41.2* | -1.5 | -5.0 | 16.2
COc1ccc(NC(=O)Nc2ccccc2F)cc1 | -12.6 | 31.5 | 24.6 | -7.6 | -3.9 | 71.7
COc1ccccc1OCC(=O)Nc1ccc(S(=O)(=O)N2CCCC2)cc1 | -1.6 | 0.3 | -2.1 | -5.1 | 76.0* | 0.5
O=C(Cc1ccc(Br)cc1)c1ccc(O)cc1O | 0.1 | 59.6* | ? | -10.4 | 2.9 | 38.9
CC(=O)Nc1ccc(N/C=C/C(=O)c2ccc(Br)cc2)cc1 | 0.7 | 34.3 | · | -8.3 | 4.8 | 47.2
COc1cccc(C(=O)N=c2sc3c(C)ccc(OC)c3n2C)c1 | -4.4 | 47.6* | 19.7 | -5.1 | -8.1 | 54.0
CC(C)CN(C(=O)CCNC(=O)c1ccc([N+](=O)[O-])cc1)C1CCS(=O)(=O)C1 (stereo not given) | 1.3 | 0.0 | -2.1 | -3.1 | 13.3 | -2.5
COc1cc(C)ccc1OCc1cc(C(=O)NC(C)Cn2cncn2)no1 (stereo not given) | -2.4 | 77.6* | 18.7 | 5.2 | 4.8 | 122.5*
CCC(=O)Nc1ccc2c(c1)OC[C@H](C)N(CC1CCCCC1)C[C@H](C)[C@@H](OC)CN(C)C2=O | · | 4.8 | · | · | · | ·
CCN1CCc2nc(NC(=O)c3ccc4c(c3)OCCO4)sc2C1 | -1.2 | 41.5* | 21.9 | -6.1 | -3.7 | ·
O=C(/C=C\Nc1ccc2c(c1)OCO2)c1cccs1 | -17.0 | -61.1 | 10.2 | 6.1 | 66.2* | -13.7
Cc1nc(-c2ccc([N+](=O)[O-])cc2)nc2[nH]ccc(=O)c12 | -12.6 | ? | 36.8* | -0.9 | -3.8 | 104.9*
COc1ccc(S(=O)(=O)Nc2ccc3c(c2)C(=O)N([C@@H](C)CO)C[C@@H](C)[C@@H](CN(C)C(=O)Nc2ccc(C(F)(F)F)cc2)O3)cc1 | · | -7.0 | · | · | · | ·
COCCNC(=O)C[C@H]1CC[C@@H]2[C@H](COC[C@@H](O)CN2C(=O)Nc2ccccc2OC)O1 | · | 0.0 | · | · | · | ·
O=C(Nc1ccc(F)cc1)N1[C@H](CO)[C@@H]2c3ccccc3NC[C@@H]21 | · | 13.5 | · | · | · | ·
O=C(Nc1ccc(C(F)(F)F)cc1)c1ccccc1 | -3.5 | 53.5* | 21.2 | -28.4 | 8.0 | 99.5*
CCCN=Cc1sc2ccc(OCC)cc2c1O | -0.3 | 76.7* | 26.5 | -0.9 | -0.9 | 100.5*
NS(=O)(=O)c1ccc(CCNC(=O)c2cccc3ccccc23)cc1 | 1.3 | -1.0 | -1.9 | -9.7 | 1.2 | -0.6
CCOC(=O)/C(=C\c1ccccc1)C(=O)c1cc(C(C)=O)c(Nc2ccccc2)s1 | 35.2* | -12.5 | · | -4.2 | 4.7 | -58.7
N#Cc1c(-c2ccc([N+](=O)[O-])cc2)nc2n(c1=O)CCS2 | 0.0 | -2.9 | 0.3 | 5.8 | 35.8 | 9.3
Cc1noc(C)c1NC(=O)Nc1cccc2c1O[C@@H](CN(C)S(C)(=O)=O)[C@@H](C)CN([C@H](C)CO)C2=O | · | -0.3 | · | · | · | ·
CC(=O)N(/N=C1/C(=O)Nc2ccccc21)c1ccccc1 | 1.2 | 44.5* | 15.5 | 7.6 | 23.4 | 33.4
SMILES | Glyco luc inh | esBAF inh | Wnt act | PvdQ inh | Vif imaging | MITF TRPM1 HTS
[O-][n+]1ccc(C2CC2)cc1 | 0.4 | 4.1 | 38.6* | -9.9 | -2.8 | ·
O=C(/C=C/c1ccc(Br)cc1)c1ccc(NC(=O)c2ccco2)cc1 | 1.8 | 39.7 | · | -7.0 | -6.2 | 8.5
O=C(C[C@H]1C[C@H]2c3cc(NC(=O)C4CCOCC4)ccc3O[C@H]2[C@@H](CO)O1)NCc1cccnc1 | · | 5.9 | · | · | · | ·
Cc1cccc(NC(=O)c2ccc(COc3ccccc3)o2)n1 | 0.7 | · | 3.3 | -6.9 | 0.2 | 27.9
CCCc1cc(=O)oc2cc(OCc3cc(OC)c(OC)c(OC)c3)c(Cl)cc12 | 0.9 | -0.2 | -1.5 | -2.4 | 105.6* | -6.5
COc1cc(/C=N/NC(=O)c2cccc([N+](=O)[O-])c2)ccc1OCc1ccccc1 | -2.9 | 42.9* | 11.4 | -1.2 | · | ?
C[C@@H]1CN([C@H](C)CO)C(=O)c2cccc(N(C)C)c2O[C@H]1CN(C)Cc1ccc(C(=O)Nc2ccccc2N)cc1 | · | -3.5 | · | · | · | ·
C[C@@H]1CN([C@@H](C)CO)S(=O)(=O)c2ccc(C3=CCCCC3)cc2O[C@@H]1CN(C)C(=O)C1CCOCC1 | · | -1.1 | · | · | · | ·
CCn1nc(C)c(Br)c1-c1nc(CS(=O)(=O)c2ccsc2)no1 | -0.4 | 0.4 | -2.3 | · | 56.0* | ·
C[C@H](CO)N1C[C@H](C)[C@H](CN(C)S(=O)(=O)c2cccs2)OCCCC[C@H](C)Oc2ccc(NC(=O)Nc3ccc4c(c3)OCO4)cc2C1=O | · | -5.1 | · | · | · | ·
COc1ccc(N/C=C\C(=O)c2ccc(Br)cc2)cc1OC | 0.3 | · | 0.3 | 0.0 | 1.6 | 45.5
CCC(=O)Nc1ccc2c(c1)C(=O)N(C)C[C@@H](OC)[C@H](C)CN(C(=O)NC(C)C)[C@@H](C)CO2 | · | -1.8 | · | · | · | ·
O=C(/C=C\Nc1ccc2c(c1)OCO2)c1ccccn1 | -19.3 | · | · | 9.2 | · | -75.2
O=C(C[C@@H]1C[C@@H]2c3cc(NC(=O)NC4CCCC4)ccc3O[C@@H]2[C@H](CO)O1)NCc1ccc(-c2ccccc2)cc1 | · | 3.4 | · | · | · | ·
CCOc1ccc(OCc2ccc(C(=O)OCc3ccccn3)o2)cc1 | -3.5 | · | 32.9* | -8.7 | 4.8 | 4.9
Cc1ccc2nc3ccc(N4CCCCCCC4)nn3c(=O)c2c1 | 6.4 | 60.0* | 29.5 | -11.5 | -5.6 | ·
N#Cc1ccc(-c2ccc3c(c2)[C@@H]2[C@@H](CCN2C(=O)c2ccc4c(c2)OCO4)[C@@H](CO)N3)cc1 | · | 0.1 | · | · | · | ·
COc1cc(C(=O)O/N=C2\C=CC(=O)C(C)=C2)cc(OC)c1OC | -1.8 | -6.9 | 61.3* | -14.2 | -2.0 | ·
COc1cc(NCCCNC(C)C)c2nccc(C)c2c1 | -1.7 | 1.9 | 3.2 | -10.0 | 67.4* | -33.1
CC1CCCC/C1=N\NC(=S)Nc1ccccc1 (stereo not given) | 0.5 | -2.2 | -1.7 | 5.6 | 66.5* | -14.8
O=C(COC(=O)/C=C/c1cccc(Br)c1)NC1CCCCCC1 | 3.5 | -1.0 | 3.0 | 42.1* | -5.4 | 3.4
C[C@H](O)C#Cc1cnc2c(c1)C(=O)N([C@@H](C)CO)C[C@@H](C)[C@H](CN(C)C(=O)Cc1ccccn1)O2 | · | 2.0 | · | · | · | ·
Cc1ccc(C(=O)NCCCc2ccccc2)c(Cl)c1 | -3.6 | 42.4* | 17.7 | -3.1 | 5.1 | 100.6*
Nc1ccc(SCc2cccnc2)cc1 | 1.0 | 7.8 | 2.2 | -3.9 | -1.8 | -2.7
